Data on 15 molecules can be found in PubChem BioAssay (NCATS).

Inconclusive results are not listed. The source made the active and inactive calls. Calls come from the whole dose curve; as a rule, active = well fitted curve in the direction sought with a large enough effect; inconclusive = small, poorly fitted or top-dose-only effect, or another doubt; inactive = no such curve, though single readings can be large; an effect the other way counts as inactive or inconclusive.

The nature of assay [1]: qHTS of pediatric cancer cell lines to identify multiple opportunities for drug repurposing: Confirmatory screen for DAOY cells (AID 1347114). Note: nearly all actives have a fitted effect of over 65% in size. Note: potency is the fitted concentration of half-maximal effect. Summed up: (§1)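 Viability measured as metabolically active cells via CellTiter-Glo luminescence following 48 hours of compound exposure, 11-point dilutions in confirmatory testing. 500-1,000 cells/well plated 5 hours before dosing; controls were DMSO and 2.3 µM bortezomib.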
On the technique in general: In qHTS, concentration-response curves come from the screen itself.

Assay [2] can be described thus: qHTS of pediatric cancer cell lines to identify multiple opportunities for drug repurposing: Confirmatory screen for SJ-GBM2 cells (AID 1347116). Note: nearly all actives have a fitted effect of over 60% in size. Note: potency is the fitted concentration of half-maximal effect. A digest of the protocol:
as §1

Assay [3] is described as follows: qHTS of pediatric cancer cell lines to identify multiple opportunities for drug repurposing: Confirmatory screen for Rh41 cells (AID 1347123).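 Note: 48 h compound exposure; nearly all actives have a fitted effect of over 60% in size.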 Note: potency is the fitted concentration of half-maximal effect. Summed up:
(§2)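 Cells (500-1,000/well) in growth media were settled 5 h at 37 degrees C, then given compounds for 48 h. Viability was read as CellTiter-Glo luminescence. Primary runs used MIPE at 11 points (0.78 nM-46 µM) and NPC at 8 points (0.59 nM-46 µM); follow-ups used 11 points.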

Assay [4] in a line: qHTS of pediatric cancer cell lines to identify multiple opportunities for drug repurposing: Confirmatory screen for RD cells (AID 1347124).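 Note: cells exposed to compound for 48 h before viability readout; nearly all actives have a fitted effect of over 65% in size.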 Note: potency is the fitted concentration of half-maximal effect. Summed up: as §2
A short description of assay [5]: qHTS of pediatric cancer cell lines to identify multiple opportunities for drug repurposing: Confirmatory screen for Rh18 cells (AID 1347125). Note: nearly all actives have a fitted effect of over 55% in size. Note: potency is the fitted concentration of half-maximal effect. A digest of the protocol: as §2
Assay [6] in a line: qHTS of pediatric cancer cell lines to identify multiple opportunities for drug repurposing: Confirmatory screen for Rh30 cells (AID 1347126). Note: nearly all actives have a fitted effect of over 55% in size. Note: potency is the fitted concentration of half-maximal effect. A digest of the protocol: as §2
Assay [7] can be described thus: qHTS of pediatric cancer cell lines to identify multiple opportunities for drug repurposing: Confirmatory screen for SK-N-SH cells (AID 1347129).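 Note: cells exposed to compound for 48 h before viability read; nearly all actives have a fitted effect of over 60% in size.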 Note: potency is the fitted concentration of half-maximal effect. A digest of the protocol: as §2
The next assay addresses Furin (Homo sapiens) (UniProt P09958). As to the kind of experiment: Furin counterscreen qHTS for Zika virus inhibitors (AID 1347149). Note: potency is the fitted concentration of half-maximal effect; nearly all actives have a fitted effect of over 70% in size. Summed up: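 Counterscreen measures cleavage of 2 microM BOC-RVRR-AMC, below its ~15 microM Km, by 5 nM full-length human furin at pH 7.0 after a 15-min compound preincubation. Inhibition derives from the 15-min fluorescence increase at 37C.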
A general note: A counterscreen serves to expose hits that act by an unwanted route or on another target.

In assay [8] the test system is Zika virus NS2B-NS3 protease (unlinked complex). Briefly: Confirmatory screen GU AMC qHTS for Zika virus inhibitors (AID 1347153).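 For Potency: enzyme at 25 nM with substrate at 10 µM below its Km of 18.3 µM; potency is the fitted concentration of half-maximal effect.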 Note: nearly all actives have a fitted effect of over 70% in size. Summed up: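 Fluorescence change (ex 340/em 450 nm) over 15 min, ~20% substrate conversion, normalized to no-inhibitor and no-enzyme controls, then Hill-fitted. Unlinked protease at 25 nM; AMC peptide 10 µM.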
In assay [9] the test system is Zika virus NS2B-NS3 protease. Briefly: Primary screen GU AMC qHTS for Zika virus inhibitors (AID 1347154). Note: nearly all actives have a fitted effect of over 70% in size. Note: potency is the fitted concentration of half-maximal effect. A digest of the protocol: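 Unlinked Zika NS2B hydrophilic domain/NS3 protease domain noncovalent complex (25 nM final) in 10 mM Tris-HCl pH 8.0, 0.01% Tween 20, with AMC peptide substrate. Fluorescence (ex 340, em 450 nm) change over 15 min, room temperature; percent inhibition fitted to 4-parameter Hill equation.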

Assay [10] in a line: qHTS of pediatric cancer cell lines to identify multiple opportunities for drug repurposing: Confirmatory screen for TC32 cells (AID 1347118).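 Note: cells exposed to compound for 48 h before the read; nearly all actives have a fitted effect of over 65% in size.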 Note: potency is the fitted concentration of half-maximal effect. A digest of the protocol: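 qHTS, TC32, 48 h drug treatment, CellTiter-Glo luminescence as a proxy for metabolically active cells; primary top concentration 46 µM (MIPE 11-pt, NPC 8-pt); confirmatory 11-pt.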
Assay [11] can be described thus: qHTS of pediatric cancer cell lines to identify multiple opportunities for drug repurposing: Confirmatory screen for control Hh wild type fibroblast cells (AID 1347121). Note: nearly all actives have a fitted effect of over 70% in size. Note: potency is the fitted concentration of half-maximal effect. Summed up: as §2
The nature of assay [12]: qHTS of pediatric cancer cell lines to identify multiple opportunities for drug repurposing: Confirmatory screen for Saos-2 cells (AID 1347127). Note: nearly all actives have a fitted effect of over 60% in size. Note: potency is the fitted concentration of half-maximal effect. A digest of the protocol:
as §2

The nature of assay [13]: qHTS of pediatric cancer cell lines to identify multiple opportunities for drug repurposing: Confirmatory screen for OHS-50 cells (AID 1347128).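 Note: compound exposure lasted 48 h at 37 degrees C; nearly all actives have a fitted effect of over 55% in size.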 Note: potency is the fitted concentration of half-maximal effect. A digest of the protocol:
as §2

Assay [14] is described as follows: qHTS of pediatric cancer cell lines to identify multiple opportunities for drug repurposing: Confirmatory screen for LAN-5 cells (AID 1347113). Note: nearly all actives have a fitted effect of over 65% in size. Note: potency is the fitted concentration of half-maximal effect. A digest of the protocol: as §2
Assay [15] is described as follows: qHTS of pediatric cancer cell lines to identify multiple opportunities for drug repurposing: Confirmatory screen for NB-EBc1 cells (AID 1347115).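 Note: cells exposed to compound for 48 h before the viability read; nearly all actives have a fitted effect of over 45% in size.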 Note: potency is the fitted concentration of half-maximal effect. Summed up:
as §2

Assay [16] in a line: qHTS of pediatric cancer cell lines to identify multiple opportunities for drug repurposing: Confirmatory screen for BT-37 cells (AID 1347117). Note: nearly all actives have a fitted effect of over 55% in size. Note: potency is the fitted concentration of half-maximal effect. A digest of the protocol: as §2
Assay [17] concerns Zika virus NS2B-NS3 protease (unlinked). As to the kind of experiment: Optimization of GU AMC qHTS for Zika virus inhibitors: Unlinked NS2B-NS3 protease assay (AID 1347151). Note: series mostly up to about 52 µM; nearly all actives have a fitted effect of over 80% in size. Summed up: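 Noncovalent complex of NS2B hydrophilic domain and NS3 protease domain, 25 nM final, in 10 mM Tris-HCl pH 8.0, 0.01% Tween 20. AMC fluorescence change over 15 min at room temperature was fitted to a 4-parameter Hill equation.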

Assay [18] is described as follows: qHTS of pediatric cancer cell lines to identify multiple opportunities for drug repurposing: Confirmatory screen for MG 63 (6-TG R) cells (AID 1347119). Note: nearly all actives have a fitted effect of over 55% in size. Note: potency is the fitted concentration of half-maximal effect. A digest of the protocol: as §2
Assay [19] deals with N-terminal Xaa-Pro-Lys N-methyltransferase 1 (Homo sapiens) (UniProt Q9BV86). As to the kind of experiment: qHTS Assay for Inhibitors of N-terminal methyltransferase 1 (NTMT1): LOPAC validation of the NTMT1 SAHH-coupled ThioGlo3 Assay (AID 1347143). A digest of the protocol: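 In this qHTS pilot against the LOPAC set, 125nM NTMT1 met compounds tested at multiple concentrations, and fluorescence was normalized to background.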
Chain of N-terminal Xaa-Pro-Lys N-methyltransferase 1 (Homo sapiens) (Q9BV86 whole entry, looked up): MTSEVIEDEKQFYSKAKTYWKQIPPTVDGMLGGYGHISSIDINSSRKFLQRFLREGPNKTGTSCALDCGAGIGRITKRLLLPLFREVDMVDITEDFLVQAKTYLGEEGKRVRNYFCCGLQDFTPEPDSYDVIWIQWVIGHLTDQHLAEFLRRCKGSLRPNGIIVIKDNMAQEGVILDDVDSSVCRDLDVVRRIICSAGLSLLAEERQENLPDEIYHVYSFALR

Chain of Furin (Homo sapiens) (P09958 whole entry, looked up): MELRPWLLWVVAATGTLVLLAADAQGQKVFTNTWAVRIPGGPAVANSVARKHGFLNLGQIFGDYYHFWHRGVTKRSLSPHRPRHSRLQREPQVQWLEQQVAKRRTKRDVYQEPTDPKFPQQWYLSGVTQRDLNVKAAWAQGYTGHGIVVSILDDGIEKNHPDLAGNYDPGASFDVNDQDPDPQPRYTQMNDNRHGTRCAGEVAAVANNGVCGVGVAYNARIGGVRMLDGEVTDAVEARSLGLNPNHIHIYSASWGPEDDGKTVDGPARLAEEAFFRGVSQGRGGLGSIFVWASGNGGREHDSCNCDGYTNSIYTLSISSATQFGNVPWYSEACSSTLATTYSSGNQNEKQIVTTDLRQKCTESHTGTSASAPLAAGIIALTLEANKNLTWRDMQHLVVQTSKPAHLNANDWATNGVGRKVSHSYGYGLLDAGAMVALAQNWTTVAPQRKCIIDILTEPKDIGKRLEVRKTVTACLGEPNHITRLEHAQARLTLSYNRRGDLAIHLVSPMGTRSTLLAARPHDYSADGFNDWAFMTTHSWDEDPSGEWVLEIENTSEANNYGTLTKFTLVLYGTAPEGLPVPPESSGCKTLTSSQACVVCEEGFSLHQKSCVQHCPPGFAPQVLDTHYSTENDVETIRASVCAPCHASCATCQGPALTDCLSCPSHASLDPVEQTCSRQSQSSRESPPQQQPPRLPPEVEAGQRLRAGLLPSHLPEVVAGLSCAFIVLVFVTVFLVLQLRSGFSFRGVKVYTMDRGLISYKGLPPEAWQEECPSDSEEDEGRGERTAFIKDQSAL

Turning to `COc1ccc(-c2ccc3c(N4CCOCC4)nc(N4C[C@@H](C)O[C@@H](C)C4)nc3n2)cc1CO`, the Potency in assay [1] is 9.27 µM (active); in assay [2], 1.47 µM (active); in assay [3] it was 0.657 µM (active); in assay [4] it was 1.31 µM (active); in assay [5], 1.31 µM (active); in assay [6], 0.657 µM (active). Besides, the Potency in assay [7] is 8.33 µM (active); with Furin (Homo sapiens) it was 24.1 µM (active); in [8], 27.1 µM (active); in assay [9], 19.2 µM (active).
Consider `O=C(NOC[C@H](O)CO)c1ccc(F)c(F)c1Nc1ccc(I)cc1F`, for which the Potency entry in assay [1], in [2], in assay [10], in assay [11], in [4] and in [5] was “inactive” throughout. For the same molecule, the Potency entry in assay [6], in assay [12], in assay [13] and in assay [9] was “inactive” throughout.
For the molecule `Cc1oncc1C(=O)Nc1ccc(C(F)(F)F)cc1`, the Potency result in assay [14], in assay [1], in assay [15], in [16], in [11] and in assay [3] was “inactive” throughout. Also, the Potency entry in [5], in [6], in [12], in assay [13], in assay [7] and in assay [17] was “inactive” each time. Besides, in [9], the Potency entry was “inactive”.
As to `CCC(C)(C)C(=O)O[C@H]1C[C@@H](C)C=C2C=C[C@H](C)[C@H](CC[C@@H]3C[C@@H](O)CC(=O)O3)[C@H]21`, the Potency result in assay [14], in assay [15] and in assay [9] was “inactive” in each case. For the same molecule, the Potency in assay [1] was 5.85 µM (active); in assay [10], 16.5 µM (active); in [18], 2.93 µM (active); in assay [6] it was 16.5 µM (active); in assay [12], 2.33 µM (active); in [7], 5.26 µM (active).
Regarding `CCC(C)n1ncn(-c2ccc(N3CCN(c4ccc(OC[C@H]5CO[C@](Cn6cncn6)(c6ccc(Cl)cc6Cl)O5)cc4)CC3)cc2)c1=O` (stereo partly drawn), the Potency result in assay [14], in assay [15], in [2], in [18], in assay [11] and in [4] was “inactive” in each case. Also, the Potency result in assay [5], in assay [6], in assay [12] and in [9] was “inactive” each time. Further, the Potency was 3.29 µM (active) in assay [10], 11.7 µM (active) in assay [3] and 14.8 µM (active) in assay [7].
Regarding `O=NN(CCCl)C(=O)NCCCl`, the Potency entry in assay [14], in assay [1], in assay [2], in assay [11], in assay [3] and in assay [4] was “inactive” in each case. In addition, the Potency result in assay [5], in assay [6], in [12], in assay [13], in [7] and in assay [17] was “inactive” each time. In addition, in [9], the Potency entry was “inactive”. Besides, the Potency in assay [18] was 20.8 µM (active).
With `Nc1nc2c(ncn2COCCO)c(=O)[nH]1`, the Potency entry in assay [14], in assay [1], in assay [15], in assay [2], in assay [10] and in [18] was “inactive” each time. Further, the Potency result in assay [11], in assay [3], in assay [4], in [5], in assay [6] and in assay [12] was “inactive” in each case. Further, the Potency result in [13], in assay [7], in [19], in assay [17] and in assay [9] was “inactive” in each case.
On to `Cc1c(CN2CCN(C(=O)C(C)C)CC2)sc2c(N3CCOCC3)nc(-c3cnc(N)nc3)nc12`, for which the Potency in assay [14] was 0.737 µM (active); in [16], 0.737 µM (active); in assay [10], 0.737 µM (active); in assay [18], 0.369 µM (active); in assay [3], 0.414 µM (active); in [4], 2.08 µM (active). Also, the Potency in [5] is 0.827 µM (active); in assay [6] it was 0.928 µM (active); in [12], 0.928 µM (active); in assay [13], 1.04 µM (active); in [7], 1.05 µM (active). Besides, the Potency result in assay [9] is “inactive”.
On to `CNCc1ccc(-c2[nH]c3cc(F)cc4c3c2CCNC4=O)cc1`, for which the Potency result in assay [14], in assay [1], in assay [2], in assay [11], in assay [4] and in assay [5] was “inactive” in each case. Moreover, the Potency result in assay [6], in assay [12] and in [13] was “inactive” in each case. For the same molecule, the Potency was 5.85 µM (active) in [10], 16.5 µM (active) in assay [3] and 24.1 µM (active) in assay [9].
In the case of `C[C@]1(c2nc3c(C(N)=O)cccc3[nH]2)CCCN1`, the Potency entry in [14], in assay [1], in assay [15], in assay [2], in assay [18] and in assay [11] was “inactive” each time. Further, the Potency result in [3], in assay [4], in assay [5], in assay [6], in assay [12] and in assay [13] was “inactive” each time. Further, the Potency entry in assay [7] and in assay [9] was “inactive” each time. Also, in assay [10], the Potency is 18.5 µM (active).
As to `CS(=O)(=O)c1ccc(C(=O)Nc2ccc(Cl)c(-c3ccccn3)c2)c(Cl)c1`, the Potency entry in assay [14], in assay [1], in assay [15], in assay [2], in assay [16] and in assay [18] was “inactive” each time. Also, the Potency result in assay [11], in assay [4], in assay [5], in assay [6], in assay [13] and in assay [7] was “inactive” in each case. For the same molecule, the Potency in assay [10] was 4.65 µM (active).
In the case of `COCC(=O)NCC=Cc1ccc2ncnc(Nc3ccc(Oc4ccc(C)nc4)c(C)c3)c2c1`, the Potency in assay [14] is 42.7 µM (active); in assay [1], 16.5 µM (active); in assay [15] it was 30.2 µM (active); in assay [16], 24 µM (active); in assay [10], 26.9 µM (active); in assay [18] it was 38 µM (active). Also, the Potency in [11] was 42.7 µM (active); in assay [3], 18.5 µM (active); in assay [6], 2.93 µM (active); in assay [13] it was 42.7 µM (active); in the assay with Furin (Homo sapiens) it was 30.3 µM (active). In addition, the Potency entry in assay [2] and in [4] was “inactive” each time.
As to `Nc1nc2ccc(OC(F)(F)F)cc2s1`, the Potency result in assay [15], in [2], in [10], in assay [11], in assay [3] and in assay [4] was “inactive” each time. Moreover, the Potency result in assay [5], in [6], in assay [7], in assay [17] and in assay [9] was “inactive” each time. Moreover, the Potency in assay [18] and in assay [13] was 18.5 µM (active) throughout.
On to `Nc1nc2[nH]cc(CCc3ccc(C(=O)N[C@@H](CCC(=O)O)C(=O)O)cc3)c2c(=O)[nH]1`, for which the Potency result in assay [14], in assay [1], in [15], in [11], in [3] and in assay [4] was “inactive” each time. Also, the Potency result in assay [5], in assay [6], in assay [13], in [7] and in assay [9] was “inactive” in each case. Besides, in assay [10], the Potency is 0.465 µM (active).
`CN1CCN(CCCN2c3ccccc3Sc3ccc(C(F)(F)F)cc32)CC1`: the Potency in [1] is 18.5 µM (active); in assay [16] it was 23.3 µM (active); in assay [18], 23.3 µM (active); in assay [3] it was 14.7 µM (active); in [4] it was 23.3 µM (active); in assay [5], 20.8 µM (active). In addition, the Potency in assay [12] is 20.8 µM (active); in assay [13] it was 20.8 µM (active); in assay [7], 16.6 µM (active). The Potency result in assay [17], in assay [8] and in [9] was “inactive” in each case.
